From PubChem BioAssay (NCI)
This is part of a sample that, as a whole, favours compounds with a hit. Of some 79,000 tested, about 15% had one in any assay. A number with no mark means an inactive call. Active and inactive are the calls of the source. Rule as the data show it: active = growth inhibition above about 70%; inactive = the rest.

Key:
[1] = NCI Yeast Anticancer Drug Screen. Data for the rad50 strain (AID 155);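 also: 0% = growth of vehicle-only cultures of the same strain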; conditions: S. cerevisiae rad50 strain growth inhibition, hits give high values
Outline: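 Genetically altered yeast (DNA repair pathway); compound treatment; growth inhibition vs vehicle ctrl.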

[2] = NCI Yeast Anticancer Drug Screen. Data for the mec2-1 strain (AID 157); conditions: S. cerevisiae mec2-1 strain, hits give high values
Outline: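 Cells of the genetically defined mec2-1 yeast strain are incubated with test compound. Inhibition of growth is calculated against vehicle-treated controls.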

[3] = NCI Yeast Anticancer Drug Screen. Data for the sgs1 mgt1 strain (AID 161);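 also: 0% = growth of cultures given vehicle only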; conditions: S. cerevisiae sgs1 mgt1 strain, hits give high values
Outline: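 Test agents were incubated with a DNA-repair-mutant yeast strain. Growth was then read and compared against vehicle-treated controls.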

[4] = NCI Yeast Anticancer Drug Screen. Data for the cln2 rad14 strain (AID 165);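 also: 0% = growth equal to vehicle treated cultures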; conditions: S. cerevisiae cln2 rad14 strain, hits give high values
Outline: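 The screen exposed genetically defined yeast (cln2 rad14) to test compounds and scored growth inhibition relative to vehicle-treated controls.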

[5] = NCI Yeast Anticancer Drug Screen. Data for the bub3 strain (AID 167); conditions: S. cerevisiae bub3 mutant strain, hits give high values
Outline: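 Yeast carrying a defined mutation is treated with each compound, and growth is compared with that of vehicle-exposed cells to give inhibition.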

[6] = NCI Yeast Anticancer Drug Screen. Data for the mlh1 rad18 strain (AID 175); conditions: S. cerevisiae mlh1 rad18 strain growth inhibition, hits give high values
Outline: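 Compound-treated yeast growth, normalised to vehicle controls. Strain bears defined DNA repair mutations.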

[7] = at 5.0 µM (retest, dose inferred, filed as 0.5)
[8] = at 50.0 µM (retest, dose inferred, filed as 5.0)

SMILES	growth inhibition [1, 7] [%]	growth inhibition [1, 8]	growth inhibition ([1]; at 50.0 µM)	growth inhibition [2, 7] [%]	growth inhibition [2, 8]	growth inhibition ([2]; at 50.0 µM)	growth inhibition [3, 7]	growth inhibition [3, 8]	growth inhibition ([3]; at 50.0 µM)	growth inhibition [4, 7] [%]	growth inhibition [4, 8]	growth inhibition ([4]; at 50.0 µM)	growth inhibition [5, 7]	growth inhibition [5, 8]	growth inhibition ([5]; at 50.0 µM)	growth inhibition [6, 7] [%]	growth inhibition [6, 8]	growth inhibition ([6]; at 50.0 µM)
CC(C)CCOC(=O)c1ccc(O)cc1.[Zn+2]	5	36%	76.1% (active)	-1	32%	65.6%	3%	29%	76.8% (active)	2	17%	37%	53%	86% (active)	88.5% (active)	3	35%	84.2% (active)
CCN(CC)C(=O)C(C)OC(C)=O (configuration not stated)	-1	0%	-21.4%	2	1%	17.6%	2%	-1%	-11.8%	-2	-3%	-16%	2%	-5%	8.7%	1	3%	27.1%
O=[N+]([O-])c1ccc2c(Nc3ccccc3-c3ccccc3Nc3c4ccccc4nc4cc([N+](=O)[O-])ccc34)c3ccccc3nc2c1	29	96% (active)	90.9% (active)	22	98% (active)	90% (active)	18%	98% (active)	91% (active)	30	98% (active)	90.8% (active)	27%	98% (active)	87.4% (active)	38	96% (active)	88.9% (active)
OCCN1COc2cc3c(cc2C1)OCN(CCO)C3	1	11%	17.4%	-4	1%	-4.9%	-1%	14%	13.2%	3	-5%	42.9%	1%	-3%	-6.35%	-5	10%	16.2%
CCCCCCCCCCCCCCCCOc1ccc(S(=O)(=O)N/N=c2/sc3ccc(S(=O)(=O)O)cc3n2C)cc1C(=O)O	6	88% (active)	79.6% (active)	6	63%	78.7% (active)	0%	76% (active)	76% (active)	16	62%	40.2%	-3%	83% (active)	68.8%	-13	88% (active)	73.4% (active)
O=C1C=C(Cl)C(=O)C(Cl)=C1Cl	-14	99% (active)	99.2% (active)	11	99% (active)	99.3% (active)	12%	99% (active)	99.2% (active)	-25	91% (active)	98.7% (active)	8%	99% (active)	99% (active)	3	99% (active)	98.8% (active)
Clc1nssc1=Nc1nonc1-c1ccccc1	59	99% (active)	88.7% (active)	64	100% (active)	91.2% (active)	86% (active)	100% (active)	79.9% (active)	68	96% (active)	48.6%	97% (active)	99% (active)	79.7% (active)	49	98% (active)	92.2% (active)
COC(=O)Nc1nc2ccc(CCC(=O)c3c(C)oc(C)c3-c3ccc(NC(C)=O)cc3)cc2[nH]1	4	79% (active)	58.1%	4	55%	37.3%	5%	78% (active)	75.8% (active)	6	67%	27.4%	5%	70% (active)	26.1%	-2	69%	60.7%
CC(C)OC(=O)C1C=CCc2c(O)ccc(O)c21 (configuration not stated)	8	25%	21.2%	15	24%	11.8%	12%	44%	61%	7	22%	65.9%	4%	24%	52%	11	35%	86.2% (active)
